Most compounds without a hit are left out; they make up all but 2.9% or so of the library.
DRD3 agonist: agonists of human D3 dopamine receptor; max activation, %; 410,000 tested, 0.58% active; D3R DiscoveRx beta-arrestin cells, luminescence, 90 min; P35462; AID 652048; in the data active means max activation above about 30%
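Agonist-mode cell screen: cells plated at 1500/well and incubated overnight at 37 °C, then exposed to library compounds for 90 min at 37 °C. Detection reagent was added for 30–60 min at room temperature, and luminescence was read.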
MmCpn inh: M. maripaludis TRiC chaperonin inhibition. purified Mm-Cpn ATPase, ADP Transcreener TR-FRET. Potency, µM (series often up to 76.9 µM), usual class: inhibitors. 330,000 tested, 0.031% active; active means well fitted inhibition curve with a large enough effect; inconclusive means small, poorly fitted or top-dose-only effect; further: nearly all actives have a fitted effect of over 80% in size
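ATP (10 uM final) was added to archaeal chaperonin (25 nM final) after 10 min exposure to test compound at 37°C; after 30 min further incubation, ADP was detected by competitive TR-FRET.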
PTAP TSG101 blk: blocks PTAP/TSG101 interaction to inhibit HIV-1 budding | AID 493005 | Potency, µM (series often up to 115 µM), actives largely listed as inhibitors | Fluorescence polarization, FITC-PTAP peptide / Tsg101 binding | 340,000 tested, under 10 active; active means well fitted inhibition curve with a large enough effect in the main read-out, with a control signal flat, not every such curve was filed as active; inconclusive means small, poorly fitted or top-dose-only effect, or effect the other way, or a change in a side signal; inactive means no such curve, though single readings can be large or run the other way
Target sequence (Q99816 whole entry, looked up): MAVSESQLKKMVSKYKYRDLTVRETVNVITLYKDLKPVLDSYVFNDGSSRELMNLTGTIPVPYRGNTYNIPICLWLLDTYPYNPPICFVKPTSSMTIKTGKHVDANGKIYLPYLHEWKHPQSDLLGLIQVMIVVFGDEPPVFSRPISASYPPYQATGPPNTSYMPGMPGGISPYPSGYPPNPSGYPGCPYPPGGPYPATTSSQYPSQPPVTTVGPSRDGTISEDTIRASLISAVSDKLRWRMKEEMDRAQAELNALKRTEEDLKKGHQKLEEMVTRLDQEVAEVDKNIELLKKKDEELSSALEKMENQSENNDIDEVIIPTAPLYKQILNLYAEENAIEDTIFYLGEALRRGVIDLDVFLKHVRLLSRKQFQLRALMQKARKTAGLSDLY
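Fluorescence polarization binding of Tsg101 binding domain (10 uM final) to FITC-labeled PTAP peptide (50 nM final) in HEPES pH 7.5 buffer with NaCl, Tween 20, EDTA, TCEP. Compounds added before peptide; binding 20 min at RT.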
Rango release inh: inhibition of RanGTP-driven Rango-importin beta dissociation. Potency, µM (doses to about 46.1 µM). 340,000 tested, 0.071% active. O95149+P62826. Biochemical FRET Rango-importin beta, RanGTP-induced dissociation; further: nearly all actives have a fitted effect of over 45% in size
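Compounds sat 5 min at room temperature with 0.1 uM Rango biosensor plus 0.25 uM importin beta, then FRET pre-read. RanGTP-RCC1 (0.6 uM Ran, 2mM GTP, 0.2 uM RCC1) added for 45 min, and the CFP/YFP post-read measured blocked complex dissociation.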
DRD3 antagonist: blocks the human D3 dopamine receptor. D3R cells, DiscoveRx beta-arrestin luminescence, antagonist mode; hits give low values. max response, negative = inhibition, %. 360,000 tested, 2.5% active. AID 652054; in the data active means max response below about -50%; inconclusive means no clear call, values can overlap the other calls
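Cells plated overnight at 1500 cells/well, then exposed to library compounds with dopamine controls for 90 minutes at 37 degrees C. DiscoveRx reagent added for 30–60 minutes at room temperature; luminescence read, quantitative HTS format.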
Rango complex inh: inhibitors of Rango-importin beta complex formation; Rango CFP/YFP FRET sensor + importin beta, 45 min; 340,000 tested, 0.031% active; Q14974; AID 540263; Potency, µM (top dose mostly 92.2 µM); further: nearly all actives have a fitted effect of over 15% in size
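FRET biosensor Rango (snurportin 1 IBB between N-terminal EYFP and C-terminal Cerulean), 50 nM in PBS/1 mM DTT/0.02% Tween-20/0.1% BSA, preincubated 5 min RT with compound; 0.125 microM importin beta added, 45 min RT, CFP/YFP FRET ratio read.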
A number is an active result; 0 = inactive; ? = inconclusive; - = not tested or not shown. Unless noted, the call rests on the fitted dose curve.

SMILES | DRD3 agonist | MmCpn inh | PTAP TSG101 blk | Rango release inh | DRD3 antagonist | Rango complex inh
CC1CCN(CCCOc2ccc(OCc3ccccc3)cc2)CC1 | 0 | 0 | 0 | 0 | -69.5 | 0
COc1ccc(N2CCN(CC(O)COc3ccc4c(c3)CCC4)CC2)cc1 (stereo not given) | 0 | 0 | 0 | 0 | -79 | 0
O=C(Nc1ccccc1-c1ccccc1)NC1CC2CCCC(C1)N2Cc1ccc(F)cc1 (stereo not given) | 0 | 0 | 0 | 0 | -101 | 0
CCc1cc2c(NCCN3CCCCC3)ncnc2s1 | 0 | 0 | 0 | 0 | -86 | 0
CCN(CC)C(=O)NC1CC2CCCC(C1)N2Cc1ccccc1 (stereo not given) | 0 | 0 | 0 | 0 | -65 | 0
Cc1ccc([C@@H]2CC=C(C(=O)O)[C@H](c3ccc(Cl)cc3)N2S(=O)(=O)c2ccccc2C)cc1 | 0 | 0 | 0 | 0 | -61 | ?
Cc1oc(-c2ccc(C(=O)NCCc3ccc(Cl)cc3)cc2)nc1CSc1ccccc1 | 0 | - | - | - | - | -
COc1ccc(OC(C)C(=O)N(C)Cc2nc(-c3ccc(C)cc3)no2)cc1 (stereo not given) | 0 | 0 | 0 | 0 | 0 | 0
CCCn1c(=O)c2sccc2n2c(CCCC(=O)N3CCN(c4ccc(OC)cc4)CC3)nnc12 | 0 | - | - | - | - | -
Cc1cc(C)n(CC(O)COc2ccccc2[N+](=O)[O-])n1 (stereo not given) | 0 | 0 | 0 | 0 | 0 | 0
COc1ccccc1C(=O)n1nc(-c2cccnc2)nc1NCc1ccccc1 | 0 | 0 | 0 | 0 | 0 | 0
CCc1nnc2c(Nc3ccc(Br)c(C)c3)nc3ccccc3n12 | 0 | - | - | - | - | -
CN(C)CCCOc1ccc(C(C)(C)c2ccccc2)cc1 | 0 | 0 | 0 | 0 | -68 | 0
COc1ccc(-c2cc(C(F)(F)F)nc(N)n2)cc1 | 0 | 0 | 0 | 0 | 0 | 0
CC(C)C[C@H]1CN([C@@H](Cc2ccc(O)cc2)CN2CCCC2CN2C(=S)NC[C@@H]2Cc2ccccc2)C(=S)N1CC1CCCCC1 (stereo not given in full) | 0 | - | - | - | -50.8 | -
N=C1SC(CC(=O)Nc2ccccc2[N+](=O)[O-])C(=O)N1c1ccccc1 (stereo not given) | 0 | 0 | 0 | 0 | -61.7 | 0
CCc1nnc(SCC(=O)N(C)c2ccccc2)c2cc3sccc3n12 | 0 | - | - | - | - | -
COc1ccc(-c2nc(C)c(CCNC(=O)c3ccccc3Br)s2)cc1OC | 0 | - | - | - | - | -
CCc1ccc(C(=O)c2cn(CC(=O)Nc3ccc(F)cc3)c3ccc(OC)cc3c2=O)cc1 | 0 | - | - | - | - | -
CCCCCCCCCCCCN1[C@@H](CC(=O)O)c2cc(F)ccc2S1(=O)=O | 40.4 | - | 0 | 0 | 0 | 0
Cc1cccc(Cn2ccn(Cc3ccc(Cl)cc3)c(=O)c2=O)c1 | 0 | - | - | - | - | -
O=C(CCc1ccccc1)N1CCN(c2ccccc2F)CC1 | 0 | 0 | 0 | 0 | 0 | 0
CCCOc1ccc(-c2nnc(-c3ccncc3)o2)cc1 | 0 | 0 | 0 | 0 | -71 | 0
CCc1ccccc1NC(=O)N1CCN(c2cc(-c3noc(C)n3)ccc2C)CC1 | 0 | - | - | - | - | -
CN(c1ccccc1C(=O)Nc1cccc(Cl)c1Cl)S(C)(=O)=O | 0 | 0 | 0 | 0 | -57 | 0
SMILES | DRD3 agonist | MmCpn inh | PTAP TSG101 blk | Rango release inh | DRD3 antagonist | Rango complex inh
CCCCN(C)CCCNC(=O)c1ccc2c(c1)N(CC)C(=O)c1ccccc1S2=O (stereo not given) | 0 | 0 | 0 | 0 | -83.7 | 0
COc1ccccc1CC(=O)Nc1ccc2nc(Nc3cccc(C(F)(F)F)c3)cc(C)c2c1 | 0 | - | - | - | - | -
Cc1c(NC(=O)c2ccc(Cl)cc2)cc(C(C)C)c(O)c1S(=O)(=O)c1ccccc1 | 0 | - | - | - | - | -
COc1ccccc1COc1ccc2c(C)c(CC(=O)O)c(=O)oc2c1C | 0 | 0 | 0 | 0 | 0 | 0
CCCn1ccc2c(OCC(=O)NCc3ccccc3Cl)cccc2c1=O | 0 | - | - | - | - | -
C[C@]1(Cn2ccnn2)[C@H](C(=O)O)N2C(=O)C[C@H]2S1(=O)=O | 0 | - | - | - | - | -
Cn1cnc([N+](=O)[O-])c1NC(C)(C)C | 0 | 0 | 0 | 0 | 0 | 0
Nc1nc(CN2CCCCCC2)nc(Nc2ccccc2)n1 | 0 | 0 | 0 | 0 | ? | 0
O=[N+]([O-])c1ccccc1S(=O)(=O)N1CCN(C2CCCC2)CC1 | 0 | 0 | - | 0 | -59 | 0
O=C(NCC1CCCO1)c1ccc(S(=O)(=O)N2CCC(c3nc4ccc(Cl)cc4[nH]3)CC2)cc1 (stereo not given) | 0 | 0 | 0 | 0 | -62 | 0
Nc1ncnc2c1ncn2[C@@H]1O[C@H](CNCc2ccc(-c3cc(C(F)(F)F)ccc3Cl)o2)[C@@H](O)[C@H]1O | 0 | 0 | 0 | 0 | -75.8 | 0
N#C/C(=N\Nc1ccccc1)C(=N)N1CCCCCC1 | 0 | 0 | 0 | 0 | 0 | 0

Compound activity from PubChem BioAssay.
